Our source for the inhibition values is PubChem BioAssay AID1159606 (Sanford-Burnham Center for Chemical Genomics, 2016).

Screen size: about 360,000 compounds; about 7,300 (2%) were called active. The entries come from a sample that favours actives as a whole. Unmarked numbers belong to inactive results. Rule as the data show it: active = inhibition above about 50%; inactive = the rest.

The assay can be described thus: blockers of TWEAK-induced Fn14 reporter activity – luciferase reporter cells, uHTS, primary screen (AID 1159606). Conditions: TWEAK-stimulated Fn14 reporter cells, luciferase luminescence, 8 h; at 10 µM; stronger effect = higher value. (In general: A reporter such as luciferase makes a cellular process visible.)
The inhibition is the change of the read-out against control, counted positive when it falls. As for `CCCc1ccc(-c2c(C)sc(NC(=O)c3ccnn3C)c2C#N)cc1`, the inhibition was 13.3%.

Take `O=C1C(Sc2cccc(F)c2)=C[C@@]2(O)CC[C@@H](O)[C@]1(Sc1cccc(F)c1)[C@H]2O`: the inhibition is 31.5%.

For `COC(=O)COc1ccc(S(=O)(=O)N2CCOCC2)cc1`, the inhibition is 12.7%.

Regarding `CCCCC(CC)C(=O)Nc1ccc(Cl)cn1` (stereo not drawn), the inhibition is -8.67%.

`Cc1nn(-c2ccccc2)c(C)c1/C=C/C(=O)OC(C)C(N)=O` (stereo not drawn): the inhibition is -4.83%.

For `CCOc1c2ccc(C(=O)NCc3ccc(OC(F)(F)F)cc3)cc2nn1C`, the inhibition is -25.1%.

Regarding `Cc1noc(C)c1C(=O)NCC1COc2ccccc2O1` (stereo not drawn), the inhibition is -8.54%.

`COCCCNc1nc2ccccc2nc1NS(=O)(=O)c1ccc(F)cc1`: the inhibition is 19.1%.

As to `CCc1ccc(NC(=O)C(=O)NNC(=O)c2cccs2)cc1`, the inhibition is -12.2%.

Take `Cc1ccc(NC(=O)c2cc([N+](=O)[O-])ccc2Cl)c(O)c1`: the inhibition was 2.69%.

In the case of `CCOC(=O)C1=CC[C@@H](c2ccccc2)N(S(=O)(=O)c2ccc(C)cc2)[C@H]1c1cccc(OC)c1`, the inhibition was 3.81%.

For `Cc1ccc(N(CC(=O)Nc2cc(C)cc(C)c2)S(=O)(=O)c2cccc3nonc23)cc1`, the inhibition is 9.38%.

On to `O=C1Nc2ccccc2NC(c2ccc3c(c2)OCO3)=C1N(Cc1ccc(F)cc1)C(=O)c1ccco1`, for which the inhibition was 9.28%.

For the molecule `COc1cc2c(cc1OC)/C(=C/C(=O)c1ccc(NC(C)=O)cc1)NCC2`, the inhibition was -11.2%.

Regarding `CCN(CC)c1ccc(NC(=O)c2ccc(=O)[nH]c2)cc1S(=O)(=O)Nc1ccc(OC)cc1`, the inhibition is 9.69%.

`OC[C@@H]1CN(Cc2cccs2)C[C@H](n2cnc3c(NC4CCCC4)ncnc32)O1`: the inhibition was 3.36%.

For the molecule `O=C(Nc1nc(-c2ccc3c(c2)OCO3)cs1)c1ccncc1`, the inhibition is 57.8% (active).

As for `COc1ccc(C)cc1NC(=O)NCCCCc1ccccc1`, the inhibition is -2.36%.

On to `Cc1ccc(C(=O)CSc2ccccc2C(=O)O)cc1`, for which the inhibition is 53.3% (active).

As to `COc1cccc(/C=C/C(=O)OCC(=O)N2CCCc3ccccc32)c1`, the inhibition was -1.49%.

Consider `O=C(CSc1nnc(-c2ccco2)o1)NCC(=O)c1ccccc1`, for which the inhibition was 7.83%.

For `O=C(c1ccc2c(c1)C(=O)N(c1ccc(Cl)cc1)C2=O)N1CCN(c2ccccn2)CC1`, the inhibition is -12.4%.

Consider `COC(=O)c1[nH]c2ccc(Br)cc2c1NC(=O)Oc1ccccc1`, for which the inhibition is 5.94%.

Turning to `CC(=O)Cn1cnc2c(cnn2-c2ccccc2)c1=O`, the inhibition is 4.23%.

As for `O=[N+]([O-])c1cc(Br)c(O)c(/C=N/Nc2nc3ccccc3s2)c1`, the inhibition was 75.7% (active).

As to `O=C(CN1CCN(S(=O)(=O)c2ccc(F)cc2)CC1)NC1CC1`, the inhibition is 0.09%.

Consider `Cc1nn(-c2ccccc2)c(=O)c2noc(C)c12`, for which the inhibition is 2.03%.

With `COc1ccc(C2/C(=C(/O)c3ccccc3)C(=O)C(=O)N2c2ncccn2)cc1OC` (stereo not drawn), the inhibition was 5.36%.

Take `CN(c1ccc2nc3ccccc3c(=O)n2n1)C1CCCCC1`: the inhibition was 105% (active).

For `O=C(O)c1ccc(/C=C2\SC(=S)N(NC(=O)c3ccc(Br)cc3)C2=O)cc1`, the inhibition was 2.06%.

Turning to `CCOC(=O)CCc1c(C)c2ccc(OCc3nn[nH]n3)c(C)c2oc1=O`, the inhibition was 11.4%.

As for `CCCc1cc(C(=O)Nc2ccc(C(=O)OC)cc2)cs1`, the inhibition is -11.7%.

As to `Cc1cc(C(=O)COc2ccccc2[N+](=O)[O-])c(C)n1-c1cccc(S(=O)(=O)N2CCOCC2)c1`, the inhibition was 82.7% (active).

On to `O=C(COC(=O)c1ccccc1)c1ccc2c(c1)OCCO2`, for which the inhibition is 77.6% (active).

`O=C(O)CCn1c(O)c(C=C2N=c3ccccc3=N2)sc1=S`: the inhibition is 90.8% (active).

For the molecule `O=C(NCCc1ccc(F)cc1)c1n[nH]c2ccccc12`, the inhibition is -18.2%.

For `COC(=O)[C@]12CCCCC=C1N(Cc1ccccc1)C(=O)[C@H](CC(=O)NCc1ccc(C)o1)C2`, the inhibition is 9.51%.

Consider `CC(C)(C)c1ccc(/C=C/C(=O)NCCCn2ccnc2)cc1`, for which the inhibition was 13.5%.

On to `Cc1onc(-c2ccccc2)c1-c1nnc(COC(=O)c2ccc(N(C)C)cc2)o1`, for which the inhibition was 54.4% (active).

On to `CCOc1cc(/C=N/NC(=O)c2ccncc2)cc(Br)c1O`, for which the inhibition was -8.09%.

On to `COc1ccc(C2(C)NC(=O)N(CC(=O)c3ccc4c(c3)OCO4)C2=O)cc1` (stereo not drawn), for which the inhibition was -0.46%.

Consider `COc1ccc(C(=O)CSc2n[nH]c(N)n2)cc1`, for which the inhibition is -14.2%.

As to `N#CCSc1nc(-c2ccccc2)nc2ccc(F)cc12`, the inhibition was 85.4% (active).

Turning to `CCOc1ccccc1-c1cc(C(=O)N2CCOCC2)c2ccccc2n1`, the inhibition is -5.73%.

`COC(=O)c1ccc2nc(-c3ccccc3)c(Cc3ccc(OC)cc3C)n2c1`: the inhibition is -3.6%.

As for `CCCCCc1ccc(-c2ccc(OCC)cc2)nc1`, the inhibition was -9.17%.

As for `Cc1cc([N+](=O)[O-])nn1CC(=O)Nc1ccc(Cc2ccncc2)cc1`, the inhibition was 8.17%.

On to `CCOC(=O)[C@]12CCCC=C1N(Cc1ccc(Cl)cc1Cl)C(=O)[C@H](CC(=O)N1CCCCC1)C2`, for which the inhibition was 7.58%.

On to `CCN1CCN(C(=O)C2(NC(=O)Nc3cccc(F)c3)CCCCC2)CC1`, for which the inhibition is 6.11%.

On to `CC(CO)NCC12CC3CC(CC(C3)C1)C2` (stereo not drawn), for which the inhibition is 13.3%.

Regarding `CCC(C)Cn1c(O)cc2nn(-c3nc4ccccc4s3)c(=O)c-2c1C` (stereo not drawn), the inhibition is 61.6% (active).

Take `CCOC(=O)C1=C(CSc2nccn2C)NC(=O)NC1c1ccc(OC)cc1` (stereo not drawn): the inhibition was -0.26%.

With `CCOC(=O)c1sc2nc(C)nc(Nc3ccc(OC)c(OC)c3)c2c1C`, the inhibition is 10.5%.

As for `CC1CC(C)CN(S(=O)(=O)c2ccc(C(=O)NN3CCOCC3)cc2)C1` (stereo not drawn), the inhibition was 15.8%.

For `COc1cc(NC(=O)c2ccccc2NS(=O)(=O)c2ccc(Cl)s2)cc(OC)c1`, the inhibition was 72.6% (active).

As for `C[C@H](CO)N1C[C@H](C)[C@@H](CN(C)Cc2ccc3c(c2)OCO3)OCc2cnnn2CCCC1=O`, the inhibition is -16.3%.

Consider `CCCCN1Cc2c(nc3cc(-c4ccccc4)[nH]n3c2=O)C1=O`, for which the inhibition is 1.25%.

In the case of `O=C(Nc1ccc(Cl)cc1)c1cc2nc(C3CC3)cc(C(F)(F)F)n2n1`, the inhibition was -7.24%.
